Active and inactive are the calls of the source. Entries that show only a call come without a potency. Calls follow the shape of the dose curve; as a rule, active = well fitted curve in the direction sought with a large enough effect; inconclusive = small, poorly fitted or top-dose-only effect, or another doubt; inactive = no such curve, though single readings can be large; an effect the other way counts as inactive or inconclusive.
Experiment: qHTS for inhibitors of adenylyl cyclases using a fission yeast platform: a pilot screen against the NCATS LOPAC library (AID 1347410)
Settings: S. pombe CHP2027, fbp1-GFP fluorescence, 18 h, yeast expressing mammalian AC9 and human GNAS; series mostly up to 57.5 µM
In short: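 GFP from fbp1-GFP reporter, read by Acumen laser cytometry, indicates AC inhibition in fission yeast expressing AC9, GNAS and PDE4D2. Cells grown 18 h in the dark at 30C with compounds, final up to 57 uM.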

SMILES	outcome
Cc1cccc(C2CN(C)CCc3c2cc(O)c(O)c3Cl)c1 (stereo unspecified)	inactive
C[C@]12C=CC(=O)C=C1CC[C@@H]1C2=CC[C@]2(C)[C@@H](C(=O)CN3CCN(c4cc(N5CCCC5)nc(N5CCCC5)n4)CC3)CC[C@@H]12	inactive
CC(N)=O	inactive
CC(=O)[C@H]1CCC2C3CC=C4C[C@@H](OS(=O)(=O)O)CC[C@]4(C)C3CC[C@@]21C (stereo partly specified)	inactive
COc1cc(/C=C(\C#N)C(=O)c2ccc(O)c(O)c2)cc(I)c1O	inactive
NC1C=CC=C(C(=O)O)C1 (stereo unspecified)	inactive
CCCc1c(-c2ccc(O)cc2)nn(-c2ccc(O)cc2)c1-c1ccc(O)cc1	inactive
N[C@H](C(=O)O)c1cc(O)cc(O)c1	inactive
O=c1[nH]c2cc(Cl)ccc2c(O)c1-c1ccc(Oc2ccccc2)cc1	inactive
N[C@H](C(=O)O)[C@H]1C[C@@H]1C(=O)O	inactive
N#C/C(=C\c1ccc(O)c(O)c1)C(=O)NCCCNC(=O)/C(C#N)=C/c1ccc(O)c(O)c1	inactive
CCCCCCN(CCCCCC)C(=O)Cc1c(-c2ccc(F)cc2)[nH]c2ccccc12	inactive
COc1ccccc1N1CCN(CCN(C(=O)c2ccc(F)cc2)c2ccccn2)CC1	inactive
Cn1c(=O)[nH]c2ncn(C)c2c1=O	inactive
Cc1cc(Cn2cnc3c2C[C@@H](C(=O)O)N(C(=O)C(c2ccccc2)c2ccccc2)C3)ccc1N	inactive
Nc1ncnc2c1ncn2C1CCCC1	inactive
Nc1nc2c(cnn2CCc2ccccc2)c2nc(-c3ccco3)nn12	inactive
C[N+](C)(C)CC=O	inactive
Cc1nc(N=Nc2ccc(C(=O)O)cc2)c(COP(=O)(O)O)c(C=O)c1O	inactive

SMILES	outcome
CCCCCCCCCC(=O)NC(CN1CCOCC1)[C@H](O)c1ccccc1 (stereo partly specified)	inactive
COc1ccccc1N1CCN(CCCNc2c(C)c(=O)n(C)c(=O)n2C)CC1	inactive
NCC(O)c1ccc(O)c(O)c1 (stereo unspecified)	inactive
O=C(O)CCC/C=C\C[C@@H]1[C@@H](/C=C/[C@H](O)C2Cc3ccccc3C2)[C@@H](F)C[C@@H]1O	inactive
N=C(N)c1ccccc1	inactive
Cc1cc2c(cc1Cl)N(C(=O)Nc1ccnc3ccccc13)CC2	inactive
C=C(C)C1CC=C(C(=O)O)CC1 (stereo unspecified)	inactive
c1ccc2nc(C3=NCCN3)ccc2c1	inactive
COC(=O)C(N)Cc1ccc(Cl)cc1 (stereo unspecified)	inactive
NOCC(=O)O	inactive
NCCCCN	inactive
CCCn1c(=O)c(C)cn2nc(N)nc12	inactive
[Li+]	inactive
C=CCn1c(=O)c2c(nc(-c3ccc(S(=O)(=O)O)cc3)n2C)n(C)c1=O	inactive
CCCCCC(O)CCCC(=O)O (stereo unspecified)	inactive
COC(=O)C(C)(N)Cc1ccc(O)cc1 (stereo unspecified)	inactive
Oc1cc(O)c2c(c1)O[C@H](c1ccc(O)c(O)c1)[C@@H](O)C2	inactive
N#CC(C#N)=C(N)/C(C#N)=C/c1ccc(O)cc1	inactive
NC(N)=NC(N)=Nc1ccccc1	inactive

Experiment: Validation qHTS assay for inhibitors of Activation Induced Cytidine Deaminase (AID): UDG Counterscreen signal (AID 1347427)
Settings: biochemical UDG counterscreen, fluorescence signal; series mostly up to 115 µM
In short: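 Fluorescence at 560 nm excitation, 665 nm emission reports UDG signal after 250 mM NaOH (2x) addition and 30 min. Enzymes (AID 1 uM, UDG 2 U/mL, at 4/3x) preincubated 10 min with compound, then 4 h with 4x 250 nM DJC20/DJC23 substrate at room temperature.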

SMILES	Potency
Cc1cccc(C2CN(C)CCc3c2cc(O)c(O)c3Cl)c1 (stereo unspecified)	inactive
C[C@]12C=CC(=O)C=C1CC[C@@H]1C2=CC[C@]2(C)[C@@H](C(=O)CN3CCN(c4cc(N5CCCC5)nc(N5CCCC5)n4)CC3)CC[C@@H]12	inactive
CC(N)=O	inactive
CC(=O)[C@H]1CCC2C3CC=C4C[C@@H](OS(=O)(=O)O)CC[C@]4(C)C3CC[C@@]21C (stereo partly specified)	inactive
COc1cc(/C=C(\C#N)C(=O)c2ccc(O)c(O)c2)cc(I)c1O	inactive
NC1C=CC=C(C(=O)O)C1 (stereo unspecified)	inactive
CCCc1c(-c2ccc(O)cc2)nn(-c2ccc(O)cc2)c1-c1ccc(O)cc1	inactive
N[C@H](C(=O)O)c1cc(O)cc(O)c1	inactive
O=c1[nH]c2cc(Cl)ccc2c(O)c1-c1ccc(Oc2ccccc2)cc1	inactive
N[C@H](C(=O)O)[C@H]1C[C@@H]1C(=O)O	inactive
N#C/C(=C\c1ccc(O)c(O)c1)C(=O)NCCCNC(=O)/C(C#N)=C/c1ccc(O)c(O)c1	inactive
CCCCCCN(CCCCCC)C(=O)Cc1c(-c2ccc(F)cc2)[nH]c2ccccc12	inactive
COc1ccccc1N1CCN(CCN(C(=O)c2ccc(F)cc2)c2ccccn2)CC1	inactive
Cn1c(=O)[nH]c2ncn(C)c2c1=O	inactive
Cc1cc(Cn2cnc3c2C[C@@H](C(=O)O)N(C(=O)C(c2ccccc2)c2ccccc2)C3)ccc1N	inactive
Nc1ncnc2c1ncn2C1CCCC1	inactive
Nc1nc2c(cnn2CCc2ccccc2)c2nc(-c3ccco3)nn12	inactive
C[N+](C)(C)CC=O	inactive
Cc1nc(N=Nc2ccc(C(=O)O)cc2)c(COP(=O)(O)O)c(C=O)c1O	inactive

SMILES	Potency
CCCCCCCCCC(=O)NC(CN1CCOCC1)[C@H](O)c1ccccc1 (stereo partly specified)	inactive
COc1ccccc1N1CCN(CCCNc2c(C)c(=O)n(C)c(=O)n2C)CC1	inactive
NCC(O)c1ccc(O)c(O)c1 (stereo unspecified)	inactive
O=C(O)CCC/C=C\C[C@@H]1[C@@H](/C=C/[C@H](O)C2Cc3ccccc3C2)[C@@H](F)C[C@@H]1O	inactive
N=C(N)c1ccccc1	inactive
Cc1cc2c(cc1Cl)N(C(=O)Nc1ccnc3ccccc13)CC2	inactive
C=C(C)C1CC=C(C(=O)O)CC1 (stereo unspecified)	inactive
c1ccc2nc(C3=NCCN3)ccc2c1	inactive
COC(=O)C(N)Cc1ccc(Cl)cc1 (stereo unspecified)	inactive
NOCC(=O)O	inactive
NCCCCN	inactive
CCCn1c(=O)c(C)cn2nc(N)nc12	inactive
[Li+]	inactive
C=CCn1c(=O)c2c(nc(-c3ccc(S(=O)(=O)O)cc3)n2C)n(C)c1=O	inactive
CCCCCC(O)CCCC(=O)O (stereo unspecified)	inactive
COC(=O)C(C)(N)Cc1ccc(O)cc1 (stereo unspecified)	inactive
Oc1cc(O)c2c(c1)O[C@H](c1ccc(O)c(O)c1)[C@@H](O)C2	inactive
N#CC(C#N)=C(N)/C(C#N)=C/c1ccc(O)cc1	inactive
NC(N)=NC(N)=Nc1ccccc1	inactive
